The nature of assay [1]: APR_HepG2_NuclearSize_24hr: Apredica 24-hour HepG2 Assay for Nuclear Size (AID 2282907). As to conditions: high-content imaging, actives raise or lower the signal. Put shortly: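 Compounds in DMSO (final 0.5%) were added to human HepG2 hepatoma cells at ten concentrations up to 200 uM for 24 hr. Fixed nuclei were stained with Hoechst 33342, and nuclear diameter was quantified from automated images.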

Assay [2] can be described thus: APR_HepG2_CellLoss_24hr: Apredica 24-hour HepG2 Assay for Cell Loss (AID 2282908).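 For AC50: fit in both directions so a hit may be cell loss or gain.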 As to conditions: high-content imaging. Put shortly: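 Cell number is quantified by fluorescence imaging of Hoechst 33342-stained nuclei following dosing at 0.39–200 uM in 0.5% DMSO. Curves are fitted in both directions from the DMSO baseline.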
A short description of assay [3]: APR_HepG2_MicrotubuleCSK_24hr: Apredica 24-hour HepG2 Assay for Microtubule CSK Stabilty (AID 2282909). The conditions noted are these: HepG2 microtubule cytoskeleton imaging, actives raise or lower the signal. Put shortly:
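Steps: dose HepG2 for 24 h (0.39–200 uM, 0.5% DMSO); fix 30 min in 3.7% formaldehyde at room temperature; permeabilize; stain alpha-tubulin 60 min; image microtubule cytoskeleton at 20x. Signal change fitted in both directions relative to DMSO.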

The nature of assay [4]: APR_HepG2_MitoticArrest_24hr: Apredica 24-hour HepG2 Assay for Mitotic Arrest (AID 2282910). As to conditions: high-content imaging, actives raise or lower the signal. The essentials: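 HepG2 cells, 24 h exposure at 0.39-200 uM (10 concentrations, duplicate, 0.5% DMSO). Fixed, stained for phospho-histone H3 with Hoechst; imaged by high-content microscopy, bidirectional fit versus DMSO.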

Assay [5] in a line: APR_HepG2_MitoMembPot_24hr: Apredica 24-hour HepG2 Assay for Mitochondrial Membrane Potential (AID 2282911). The conditions noted are these: imaging, actives raise or lower the signal. Put shortly:
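HepG2 human liver cells were exposed 24 hr to compounds at 0.39–200 uM (final DMSO 0.5% v/v) in duplicate. MitoTracker Red CMXRos (250 nM, 30 min) was loaded before formaldehyde fixation; fluorescence was imaged by ArrayScan HCS and fitted bidirectionally versus DMSO.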

A short description of assay [6]: APR_HepG2_MitoMass_24hr: Apredica 24-hour HepG2 Assay for Mitochondrial Mass (AID 2282912). The conditions noted are these: high-content imaging, actives raise or lower the signal. Put shortly:
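The liver line HepG2 was dosed in duplicate across a 0.39–200 uM series, with final DMSO held at 0.5% v/v, and harvested at 24 hr. High-content imaging measured mitochondrial dye staining.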

Assay [7] can be described thus: APR_HepG2_p53Act_24hr: Apredica 24-hour HepG2 Assay for p53 Activation (AID 2282913).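 Note: p53 protein immunofluorescence averaged per cell in HepG2 with Hoechst nuclei.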 As to conditions: high-content imaging, actives raise or lower the signal. The essentials: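 HepG2 cells exposed 24 hr to compounds at 0.39–200 uM (10 concentrations, duplicate), final DMSO 0.5% v/v. After formaldehyde fixation and Triton permeabilization, p53 was immunolabeled (sheep anti-p53, Cy5 secondary) with Hoechst 33342 nuclear counterstain, then imaged by high-content fluorescence microscopy.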

Assay [8] is described as follows: APR_HepG2_CellLoss_72hr: Apredica 72-hour HepG2 Assay for Cell Loss (AID 2282915). As to conditions: high-content imaging. Put shortly: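 HepG2 cells exposed 72 h to compound at 0.39–200 uM (10 concentrations, duplicate) in 0.5% DMSO. Fixed with 3.7% formaldehyde and Hoechst 33342-stained. Imaged at 20x; nuclear count gives cell number, fitted bidirectionally versus DMSO.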

A short description of assay [9]: APR_HepG2_P-H2AX_72hr: Apredica 72-hour HepG2 Assay for H2AX Phosphorylation (AID 2282916).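 Note: phospho-histone H2A.x immunostain intensity per cell marking DNA damage.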 As to conditions: imaging, actives raise or lower the signal. The essentials:
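Following 72 hr treatment with 0.39–200 uM compound, HepG2 cells were formaldehyde-fixed, permeabilized and stained for phospho-H2A.x; signal was measured by high-content imaging and fitted bidirectionally against DMSO controls.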

A short description of assay [10]: APR_HepG2_MitoMembPot_72hr: Apredica 72-hour HepG2 Assay for Mitochondrial Membrane Potential (AID 2282917). As to conditions: imaging, actives raise or lower the signal. The essentials:
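HepG2 cells dosed 72 hr with compound at 0.39–200 uM in duplicate, 0.5% v/v DMSO final. Mitochondria stained with 250 nM MitoTracker Red CMXRos for 30 min before formaldehyde fixation, imaged by high-content fluorescence; bidirectional fit versus DMSO.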

Assay [11] in a line: APR_HepG2_MitoticArrest_72hr: Apredica 72-hour HepG2 Assay for Mitotic Arrest (AID 2282918). As to conditions: high-content imaging, actives raise or lower the signal. Put shortly: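 HepG2 cells were exposed for 72 hr to compound at 0.39–200 uM (10 concentrations, duplicate) in 0.5% v/v DMSO, fixed in 3.7% formaldehyde, immunostained for phospho-histone H3 with Hoechst 33342 and imaged by high-content fluorescence; bidirectional fits versus DMSO.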

The nature of assay [12]: APR_HepG2_MicrotubuleCSK_72hr: Apredica 72-hour HepG2 Assay for Microtubule CSK Stabilty (AID 2282919). The conditions noted are these: HepG2 microtubule cytoskeleton, high-content imaging, actives raise or lower the signal. The essentials: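 HepG2 cells were exposed 72 hr to compound at 0.39–200 uM in duplicate (0.5% DMSO final), then fixed and permeabilized. Alpha-tubulin immunofluorescence was imaged by high-content microscopy, with bidirectional fitting against DMSO and taxol as positive control.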

Assay [13] can be described thus: APR_HepG2_P-H2AX_24hr: Apredica 24-hour HepG2 Assay for H2AX Phosphorylation (AID 2282920). As to conditions: high-content imaging, actives raise or lower the signal. Put shortly: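 HepG2 human liver cells were exposed for 24 hr to compounds at 0.39–200 uM in duplicate, with 0.5% v/v DMSO final. Fixed cells were immunostained for phospho-histone H2A.x plus Hoechst 33342, imaged by HCS fluorescence, and fitted bidirectionally against DMSO.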

Assay [14] can be described thus: APR_HepG2_StressKinase_72hr: Apredica 72-hour HepG2 Assay for Stress Kinase (AID 2282921). As to conditions: HepG2 stress kinase (phospho-c-Jun) imaging, actives raise or lower the signal. Put shortly:
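Fluorescence intensity of Cy3-tagged anti-phospho-c-Jun antibody, quantified per cell from Hoechst-defined nuclei across six images per well, served as the read-out following 72 h exposure (0.39–200 uM, 0.5% v/v DMSO).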

Assay [15] in a line: APR_HepG2_NuclearSize_72hr: Apredica 72-hour HepG2 Assay for Nuclear Size (AID 2282925). As to conditions: high-content imaging, actives raise or lower the signal. The essentials: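 HepG2 cells dosed 72 h at 0.39–200 uM (10 concentrations, duplicate) in 0.5% v/v DMSO final. Fixed, Hoechst 33342-stained nuclei imaged; nuclear diameter measured by automated image analysis. Bidirectional fit versus DMSO.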

A short description of assay [16]: APR_HepG2_StressKinase_1hr: Apredica 1-hour HepG2 Assay for Stress Kinase (AID 2282906). As to conditions: HepG2 stress kinase (phospho-c-Jun) imaging, actives raise or lower the signal. Put shortly:
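HepG2 cells dosed 0.39-200 uM (0.5% DMSO) for 1 h, then formaldehyde-fixed. Stress kinase read by phospho-c-Jun immunofluorescence using high-content imaging; bidirectional fit vs DMSO.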

A short description of assay [17]: APR_HepG2_MitoMass_72hr: Apredica 72-hour HepG2 Assay for Mitochondrial Mass (AID 2282924).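 Note: MitoTracker Red CMXRos stain intensity per cell imaged as mitochondrial mass.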 As to conditions: high-content imaging, actives raise or lower the signal. The essentials:
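HepG2 cells dosed 72 hr at 0.39–200 uM (0.5% DMSO), in duplicate. MitoTracker Red CMXRos 250 nM loaded 30 min before formaldehyde fixation; high-content fluorescence imaging, bidirectional fit versus DMSO.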

Assay [18] is described as follows: APR_HepG2_StressKinase_24hr: Apredica 24-hour HepG2 Assay for Stress Kinase (AID 2282922). As to conditions: HepG2 stress kinase (phospho-c-Jun) imaging, actives raise or lower the signal. The essentials: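 HepG2 cells exposed 24 h to 0.39–200 uM compound in duplicate (0.5% v/v DMSO final). Cells fixed in 3.7% formaldehyde, permeabilized and immunostained for phospho-c-Jun; read by high-content fluorescence imaging, fitted bidirectionally against DMSO.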

Assay [19] can be described thus: APR_HepG2_CellCycleArrest_72hr: Apredica 72-hour HepG2 Assay for Cell Cycle Arrest (AID 2282914). The conditions noted are these: high-content imaging, actives raise or lower the signal. The essentials: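 HepG2 cells were exposed to compounds at 0.39–200 uM (0.5% v/v DMSO final, duplicates) for 72 hr, fixed in 3.7% formaldehyde, permeabilized and stained with Hoechst 33342. Nuclear DNA content was quantified by high-content imaging; gain or loss of signal was fitted bidirectionally against DMSO.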

The nature of assay [20]: APR_HepG2_p53Act_72hr: Apredica 72-hour HepG2 Assay for p53 Activation (AID 2282923).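 Note: average cellular p53 protein immunofluorescence intensity in HepG2 cells.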 The conditions noted are these: high-content imaging, actives raise or lower the signal. The essentials: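 HepG2 monolayers receive test compounds in duplicate at ten concentrations (0.39 through 200 uM) for 72 hr. They are then formaldehyde-fixed, antibody-labelled for p53, Hoechst-stained and imaged, with activity fitted bidirectionally versus DMSO.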

Where “and” joins values, the source holds several entries; their conditions need not be identical. Equal entries are not always repeated. A structure can be active in one record and inactive in another. Calls of active or inactive are those of the source. Rule for the calls: active = hit-call score of the fitted dose curve at least 0.9, where 1 is the maximum; inactive = score below 0.9.

For `CCC(C)OC(=O)N1CCCCC1CCO` (centres undefined), the call in assay [1], in assay [2], in [3], in assay [4], in [5] and in assay [6] was inactive. Also, the result in [7], in assay [8], in assay [9], in assay [10], in assay [11] and in [12] was inactive. For the same compound, the compound was classed as inactive in [13], in [14] and in assay [15].

The term AC50 denotes the concentration giving half of the maximal activity seen. Turning to `S=C(S)NCCNC(=S)S.[Mn+2].[S-]C([S-])=NCCN=C([S-])[S-].[Zn+2]`, the outcome in assay [1], in assay [2], in assay [3], in [4], in assay [5] and in [6] was inactive. The compound was called inactive in assay [8], in assay [9], in assay [10], in assay [11], in [12] and in [14]. Further, in [15], the compound was classed as inactive. For the same compound, the AC50 in [2] was 50.1 µM (active) [middle of 4 runs]; in assay [4] it was 55.2 µM (active) and 107 µM (active); in assay [8], 46.5 µM (active) [middle of 5 runs]; in assay [9], 50 µM (active) [middle of 6 runs]; in assay [11] it was 51.9 µM (active) [middle of 5 runs]; in [13] it was 50 µM (active) [middle of 7 runs]. In addition, the concentration at half-maximal activity (AC50) in assay [14] was 39800 nM (active); in assay [15] it was 80600 nM (active).

On to `CN(C)C(=O)Nc1ccc(Cl)c(Cl)c1`, for which the compound was called inactive in assay [16], in assay [1], in assay [2], in [3], in [4] and in [5]. Further, the compound was called inactive in [6], in assay [7], in assay [8], in assay [9], in assay [11] and in [12]. The compound was classed as inactive in assay [13], in [14], in [17] and in assay [15]. Also, the concentration at half-maximal activity (AC50) in assay [10] is 15.7 µM (active).

`O=C(Nc1ccc([N+](=O)[O-])cc1Cl)c1cc(Cl)ccc1O`: the AC50 in assay [16] was 364 nM (active); in assay [2], 332 nM (active); in assay [4], 784 nM (active); in assay [6] it was 2.63 µM (active); in [7], 1490 nM (active); in assay [8], 331 nM (active). For the same compound, the AC50 in assay [10] was 1.06 µM (active); in assay [11], 238 nM (active); in assay [12], 44.4 nM (active); in assay [13], 1.8 µM (active). Further, the result in [1], in assay [5], in assay [9], in [14] and in [15] was inactive.

`CC(C)(c1ccc(O)cc1)c1ccc(O)cc1`: the result in assay [1], in assay [2], in assay [4], in [5], in assay [6] and in assay [7] was inactive. In addition, the outcome in assay [9], in assay [10], in assay [11], in assay [12], in [13] and in assay [14] was inactive. Further, the outcome in assay [18] and in [15] was inactive. The AC50 was 106 µM (active) and 107 µM (active) and 100 µM (active) in assay [2]; 12.7 µM (active) and 30.5 µM (active) and 101 µM (active) in assay [5]; 109 µM (active) and 122 µM (active) in [6]; 109 µM (active) [middle of 4 runs] in assay [8]; 114 µM (active) and 105 µM (active) in assay [9]; 101 µM (active) and 81.5 µM (active) and 107 µM (active) in assay [10]. Moreover, the AC50 in [13] was 170 µM (active) and 110 µM (active); in [14], 102000 nM (active).

For `C#CCOC(=O)[C@@H](C)Oc1ccc(Oc2ncc(Cl)cc2F)cc1`, the compound was classed as inactive in assay [1], in assay [2], in assay [3], in assay [4], in [5] and in assay [6]. Moreover, the compound was called inactive in assay [7], in assay [19], in assay [8], in assay [9], in [10] and in assay [11]. For the same compound, the compound was classed as inactive in assay [12], in [13], in assay [14], in [18], in assay [20] and in assay [17]. Also, the compound was called inactive in [15].

Values taken from PubChem BioAssay (EPA / NIEHS).
